Screens from PubChem.
MARV entry inh = blocks Marburg virus binding to or entry into cells; Marburg virus pseudotyped entry inhibition, cell reporter; Potency, µM (highest dose often 37.8 µM), actives largely listed as inhibitors; actives 1.8% (n = 300,000); AID 540276; calls by dose curve; tested in HEK293 cells
HCMV antiviral = inhibitors of human cytomegalovirus. HFF cells, HCMV-luciferase reporter, 72 h; hits give low values. activity change, negative = inhibition, % at 57.5 µM. actives 4.5% (n = 410,000); in the data active = activity change below about -60%; inconclusive = no clear call, values can overlap the other calls; inactive = above about -39%
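HFF cells seeded 16 h at 37C, treated with compounds, infected with luciferase-reporter HCMV at MOI 1 PFU/cell; luciferase read at 72 h post infection, normalized to buffer-only and Salinomycin controls.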
Lassa entry inh = inhibitors of Lassa virus binding or cell entry; Lassa virus pseudotype entry inhibition, cell reporter; Potency, µM (highest dose often 37.9 µM), most hits filed as inhibitors; actives 1.2% (n = 300,000); AID 540256; calls by dose curve; tested in HEK293 cells; note: nearly all actives have a fitted effect of over 50% in size
Vaccinia Venus = vaccinia inhibition (Venus reporter); Potency, µM (titrated, usually from 36.5 µM), usual class: inhibitors; Vaccinia virus Venus reporter expression, fluorescence; AID 720580; actives 0.46% (n = 330,000); calls by dose curve; tested in A549 cells; note: nearly all actives have a fitted effect of over 30% in size
VACV mCherry inh = vaccinia inhibition (mCherry reporter); Vaccinia virus mCherry reporter infection, fluorescence; Potency, µM (highest dose often 36.5 µM), hits mostly inhibitors; actives 0.63% (n = 310,000); calls by dose curve; tested in A549 cells; note: nearly all actives have a fitted effect of over 35% in size
FMDV inh = foot and mouth disease virus antiviral activity | FMDV antiviral cell-based qHTS | Potency, µM (top dose mostly 57.9 µM), actives largely listed as inhibitors | actives 1.2% (n = 410,000) | AID 1159524; calls by dose curve; tested in HEK293T cells; note: read-out not given here; nearly all actives have a fitted effect of over 45% in size
A number is an active result; ! = not confirmed by another sample. Sampled rows, rich in hits. Any-hit rate of the full collection: about 6.5%.

For COC(=O)CSC1=C(C#N)C(c2ccc(F)cc2)CC(=O)N1 (stereo not given) the results were HCMV antiviral inactive, Vaccinia Venus inactive, VACV mCherry inh inactive and FMDV inh inactive.
Screening O=C(C[n+]1cccc2cccc(O)c21)c1ccc(Br)cc1 returned Vaccinia Venus inactive and VACV mCherry inh inactive.
`c1ccc2c(c1)ncn2-c1ncnc2sc3c(c12)CCCC3` gave MARV entry inh inactive, HCMV antiviral -63.7, Lassa entry inh inactive and FMDV inh inactive.
CCN(CC)S(=O)(=O)c1ccc(NC(=O)[C@H](CSCc2ccccc2)N2Cc3ccccc3C2=O)cc1 was read as MARV entry inh inconclusive, HCMV antiviral inactive, Lassa entry inh inactive, Vaccinia Venus inactive, VACV mCherry inh inconclusive and FMDV inh inactive.
For COc1ccc(NC(=S)NC2CC3CCCC(C2)N3C2CC2)cc1 (stereo not given) the results were MARV entry inh inconclusive, HCMV antiviral inconclusive, Lassa entry inh inactive and FMDV inh inactive.
Screening O=C(c1cccc(COc2cccc3ccccc23)c1)N1CCCC1 returned MARV entry inh inconclusive, HCMV antiviral inactive, Lassa entry inh 8.2µM and FMDV inh inactive.
O=C(Nc1ccc(-c2csc(-c3ccccc3)n2)cc1)c1ccccc1 was read as MARV entry inh inconclusive, HCMV antiviral -101, Lassa entry inh inconclusive and FMDV inh inactive.
Screening Cc1c(C(=O)c2ccc(F)cc2)c2ccccn2c1CCc1ccccn1 returned MARV entry inh inconclusive, HCMV antiviral inactive, Lassa entry inh inactive, Vaccinia Venus inactive, VACV mCherry inh inactive and FMDV inh 40µM.
Screening CCOc1ccc(CN(C)C(=O)CCc2ccc(S(=O)(=O)N3CCCCCC3)cc2)cc1 returned HCMV antiviral -60 and FMDV inh inconclusive.
Screening CC1=CC(C)(C)N(S(=O)(=O)c2ccc(F)cc2)c2ccccc21 returned MARV entry inh inconclusive, HCMV antiviral inactive, Lassa entry inh inactive, Vaccinia Venus inconclusive, VACV mCherry inh inactive and FMDV inh inconclusive.
`Cc1ccc(C(=O)NNC(=O)CSc2n[nH]c(-c3cccnc3)n2)cc1` gave MARV entry inh inactive, HCMV antiviral -103.5, Lassa entry inh inactive, Vaccinia Venus inactive, VACV mCherry inh inactive and FMDV inh inactive.
`c1cc2c(cc1Nc1nc(-c3ccc4c(c3)OCO4)cs1)OCCO2` gave MARV entry inh inactive, HCMV antiviral inactive, Lassa entry inh inconclusive and FMDV inh inactive.
`CCN(c1ccccc1)S(=O)(=O)c1cc(NC(=O)Nc2ccccc2C#N)ccc1Cl` gave MARV entry inh inactive, HCMV antiviral -68.5, Lassa entry inh inactive, Vaccinia Venus inactive, VACV mCherry inh inconclusive and FMDV inh inconclusive.
`COc1ccccc1-c1cc(C(=O)Nc2c(C)nn(Cc3ccc(Cl)cc3)c2C)no1` gave MARV entry inh 10µM, HCMV antiviral -73.8, Lassa entry inh inconclusive, Vaccinia Venus inconclusive, VACV mCherry inh inconclusive and FMDV inh 28.2µM.
`CCOC(=O)c1ccc(NC(=O)CSc2nc3cccnc3n2C)cc1` gave MARV entry inh inconclusive, HCMV antiviral inactive, Lassa entry inh inactive, Vaccinia Venus inconclusive, VACV mCherry inh inconclusive and FMDV inh 16µM.
Screening CCCCn1c(SCC(=O)N2c3ccccc3Sc3ccccc32)nc2c1c(=O)n(C)c(=O)n2C returned MARV entry inh 11µM, HCMV antiviral inactive, Lassa entry inh inconclusive, Vaccinia Venus inconclusive and FMDV inh inconclusive.
c1cc2c3c(c1)CCCN3CCC2 was read as Vaccinia Venus inactive and VACV mCherry inh inactive.
Screening CC(=O)Nc1cc(NC(C)=O)cc(-c2nc3ccccc3[nH]2)c1 returned MARV entry inh inactive, HCMV antiviral -107.6!, Lassa entry inh inactive, Vaccinia Venus inactive, VACV mCherry inh inconclusive and FMDV inh 39.8µM.
For Cc1nn(-c2ccccc2)c(-n2cccc2)c1C(=O)NCCc1ccc(Cl)cc1 the results were MARV entry inh inactive, HCMV antiviral -99.8, Lassa entry inh inactive, Vaccinia Venus inactive, VACV mCherry inh inactive and FMDV inh inconclusive.
Screening COC(=O)c1ccccc1-c1cc(C)cc2c1OC(CNC(=O)c1occc1C)C2 (stereo not given) returned Vaccinia Venus inactive, VACV mCherry inh inactive and FMDV inh inactive.
`CCC(=O)Nc1nc2ccccc2n1Cc1ccccc1` gave MARV entry inh inconclusive, HCMV antiviral -92, Lassa entry inh inconclusive and FMDV inh inactive.
`O=C(Nc1cccc(NC(=O)c2ccco2)c1)c1ccccc1` gave MARV entry inh inactive, HCMV antiviral inactive, Lassa entry inh inactive, Vaccinia Venus inactive, VACV mCherry inh inactive and FMDV inh inactive.
`CC(C)C(=O)Nc1ccc(N2CCN(C(=O)c3cccs3)CC2)cc1` gave MARV entry inh inactive, HCMV antiviral inactive, Lassa entry inh inactive, Vaccinia Venus inactive, VACV mCherry inh inactive and FMDV inh inactive.
For Cc1noc(-c2ccc(C(F)(F)F)cc2)c1NC(=O)Nc1ccc(Cl)cc1 the results were HCMV antiviral -88 and FMDV inh inconclusive.
Screening COc1ccc(C(C(=O)NCc2ccccc2)N(C(=O)c2snc(C(N)=O)c2N)c2ccccc2OC)cc1OC (stereo not given) returned MARV entry inh inactive, HCMV antiviral -75, Lassa entry inh inactive, Vaccinia Venus inactive, VACV mCherry inh inactive and FMDV inh inactive.
For CCCCCC(=O)O[C@]1(C(C)=O)CC[C@H]2[C@@H]3CCC4=CC(=O)CC[C@]4(C)[C@H]3CC[C@@]21C the results were MARV entry inh 10µM, HCMV antiviral -68, Lassa entry inh inactive, Vaccinia Venus inactive, VACV mCherry inh inconclusive and FMDV inh inactive.
Screening COc1ccc(-c2cc(=Nc3c(C)n(C)n(-c4ccccc4)c3=O)c3ccccc3o2)cc1 returned MARV entry inh inconclusive, HCMV antiviral inactive, Lassa entry inh inactive, Vaccinia Venus inactive, VACV mCherry inh inactive and FMDV inh inactive.
Screening COC1=C[C@H](C(=O)NC2CCN(Cc3ccccc3)CC2)[C@@]2(C)Cc3ccccc3[C@@H]2CC1=O returned MARV entry inh inactive.
Screening COc1ccc(S(=O)(=O)Nc2ccc3c(c2)N(C(C)=O)CCC3)cc1 returned MARV entry inh inactive, HCMV antiviral -61.9, Lassa entry inh inconclusive, Vaccinia Venus inactive, VACV mCherry inh inactive and FMDV inh inconclusive.
`COc1ccc(Cl)cc1CSc1n[nH]c(C)n1` gave MARV entry inh inactive, HCMV antiviral inactive, Lassa entry inh inactive and FMDV inh inactive.
Cc1cccc(S(=O)(=O)c2c(N)n(/N=C/c3cccnc3)c3nc4ccccc4nc23)c1 was read as MARV entry inh inconclusive, HCMV antiviral inconclusive, Lassa entry inh inactive, Vaccinia Venus inactive and VACV mCherry inh inactive.
